The values that follow come from PubChem BioAssay.

Activity calls are given as the source filed them.

The target in test [1] is Albumin (Bos taurus) (UniProt P02769). The test is described as follows: bovine serum albumin binders on microarray, profiling panel, artefact control for SMM control protein annotation, biochemical, small-molecule microarray, Alexa647 label, 635/667 nm fluorescence (AID 1118).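 Also: score merges 667 nm emission intensity and signal-to-noise per printed compound spot.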 The note with it: BSA-A647 binding, fluorescence 635 nm, higher = more signal.
Chain of Albumin (Bos taurus) (P02769 whole entry, looked up): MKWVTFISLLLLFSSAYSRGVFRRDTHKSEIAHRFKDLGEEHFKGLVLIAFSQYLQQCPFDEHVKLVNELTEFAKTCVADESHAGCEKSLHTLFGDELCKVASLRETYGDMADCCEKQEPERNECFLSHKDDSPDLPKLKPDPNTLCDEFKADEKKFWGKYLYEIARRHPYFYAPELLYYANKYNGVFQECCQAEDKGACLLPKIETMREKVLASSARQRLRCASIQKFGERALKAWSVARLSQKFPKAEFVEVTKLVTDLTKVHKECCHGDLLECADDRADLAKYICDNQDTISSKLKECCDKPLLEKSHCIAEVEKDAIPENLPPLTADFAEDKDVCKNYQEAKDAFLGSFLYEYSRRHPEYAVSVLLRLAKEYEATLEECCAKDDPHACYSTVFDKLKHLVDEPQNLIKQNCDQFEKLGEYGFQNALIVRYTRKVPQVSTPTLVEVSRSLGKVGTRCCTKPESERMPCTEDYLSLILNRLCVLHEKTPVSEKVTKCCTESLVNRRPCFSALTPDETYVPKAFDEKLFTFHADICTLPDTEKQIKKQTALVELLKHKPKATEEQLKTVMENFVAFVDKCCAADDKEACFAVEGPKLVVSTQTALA
Test [2] is described as follows: small-molecule microarray binders of probe aXIP, primary screen, biochemical, NeuroSMM set, 635/667 nm fluorescence (AID 1119).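 Also: probe is the protein aXip251-270 applied at 1 µg/mL to compound-printed slides; binding of probe to printed compounds measured as 667 nm fluorescence plus signal to noise.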 The note with it: higher = more signal, called active from +8 up or from −8 down.
A short description of test [3]: small-molecule binders of probe aNOTCH3, primary screen, biochemical, small-molecule microarray, 635/667 nm fluorescence (AID 1120).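 Also: probe is a biotin-tagged antibody raised against NOTCH3 rather than NOTCH3 protein; score merges spot fluorescence near 667 nm with spot signal to noise.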 Particulars: higher = more signal.
Test [4] in a line: small-molecule binders of probe aNOTCH2, primary screen, biochemical, small-molecule microarray, 635/667 nm fluorescence (AID 1121).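 Also: score merges feature fluorescence read at 667 nm with its signal to noise.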 The note with it: higher = more signal.
Test [5] deals with Carbonic anhydrase 2 (Homo sapiens) (UniProt P00918). The test is described as follows: CAII small-molecule binders, profiling panel, biochemical, small-molecule microarray, Alexa647-labelled CAII (AID 1122). The note with it: CAII-A647 binding fluorescence, higher = more signal.
Test [6] is described as follows: COS7 lysate on small-molecule microarray, probe aHis, 635 nm (AID 1123).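 Also: z-score combines 667nm fluorescence intensity with signal-to-noise per printed compound spot.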 The note with it: COS7 cell lysate, fluorescence, higher = more signal.
A short description of test [7]: compound binding in COS7 lysate, probe aLAP1, primary screen, cell lysate, small-molecule microarray (AID 1124).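 Also: lysate comes from COS7 cells expressing LAP1 and is applied at 0.3 µg/mL; score merges spot fluorescence near 667 nm with signal-to-noise over triplicate slides.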 The note with it: probe aLAP1, fluorescence, higher = more signal.
The test system of test [8] is Sam68 (KHDRBS1). The experiment in a line: Sam68 small-molecule binders, primary screen, biochemical, small-molecule microarray, 635 nm fluorescence (AID 1125).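 Also: score merges 667 nm channel intensity with signal to noise over triplicate slides.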 The note with it: small-molecule microarray binding, higher = more signal.
In test [9] the test system is Chordin-like protein 2 (CHRDL2). The experiment in a line: CHRDL2 small-molecule binders, primary screen, biochemical, small-molecule microarray, 635 nm fluorescence (AID 1126).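 Also: printed compound slides probed with Chrdl2 protein at 4 µg/mL for 1 h at 4 C; score merges 667 nm emission intensity with signal to noise over three replicate slides.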 Particulars: small-molecule microarray binding, fluorescence 635 nm; higher = more signal.
In test [10] the target is Concanavalin-A (Canavalia ensiformis) (UniProt P02866). The experiment in a line: ConA small-molecule binders, primary screen, artefact control for SMM control protein annotation, biochemical, small-molecule microarray, Alexa647 label, 635 nm (AID 1127).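 Also: z combines 667 nm emission intensity with signal-to-noise across three replicate slides.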 Particulars: ConA-A647 binding fluorescence, higher = more signal.
Chain of Concanavalin-A (Canavalia ensiformis) (P02866 whole entry, looked up): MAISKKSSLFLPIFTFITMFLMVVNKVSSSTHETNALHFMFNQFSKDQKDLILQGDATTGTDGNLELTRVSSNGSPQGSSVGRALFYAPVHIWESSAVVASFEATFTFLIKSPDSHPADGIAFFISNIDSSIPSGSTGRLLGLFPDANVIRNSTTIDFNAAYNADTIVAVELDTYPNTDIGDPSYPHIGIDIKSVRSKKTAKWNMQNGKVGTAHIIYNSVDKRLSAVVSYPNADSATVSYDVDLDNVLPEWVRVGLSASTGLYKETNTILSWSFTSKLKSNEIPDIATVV
Test [11] is described as follows: anti-His antibody binders, primary screen, artefact control for SMM control protein annotation, biochemical, small-molecule microarray, 635 nm fluorescence (AID 1128).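 Also: score merges feature fluorescence with signal-to-noise for each printed compound spot.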 Particulars: anti-His Alexa647 antibody binding, higher = more signal.
Test [12] deals with Human papillomavirus type 1a E7 protein (residues 1-88). The test is described as follows: HPV1a E7 small-molecule binders, primary screen, biochemical, small-molecule microarray, residues 1-88, 635 nm (AID 1129). The note with it: small-molecule microarray binding, fluorescence 635 nm; higher = more signal.
Test [13] has as its target Focal adhesion kinase 1 (Homo sapiens) (UniProt Q05397). The experiment in a line: small-molecule microarray binders of FAK, primary screen, biochemical, 635/667 nm fluorescence, BSA, DTT (AID 1130).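 Also: composite of spot emission at 667 nm and signal to noise over triplicate slides.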 Particulars: PTK2 binding, 635 nm fluorescence, higher = more signal.
The subject of test [14] is Fibrinogen (Alexa647-labelled). The test is described as follows: fibrinogen binders on compound microarrays, profiling panel, artefact control for SMM control-protein annotation, biochemical, small-molecule microarray, 635/667 nm fluorescence (AID 1131).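 Also: z-score merges 667 nm fluorescence with per-spot signal-to-noise over triplicate slides.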 Particulars: fibrinogen-A647 binding fluorescence, higher = more signal.
In test [15] the target is Follistatin (Homo sapiens) (UniProt P19883). The experiment in a line: follistatin binders on small-molecule microarrays, primary screen, biochemical, small-molecule microarray, 635/667 nm fluorescence (AID 1132). The note with it: FST binding, 635 nm fluorescence, higher = more signal.
Chain of Follistatin (Homo sapiens) (P19883 whole entry, looked up): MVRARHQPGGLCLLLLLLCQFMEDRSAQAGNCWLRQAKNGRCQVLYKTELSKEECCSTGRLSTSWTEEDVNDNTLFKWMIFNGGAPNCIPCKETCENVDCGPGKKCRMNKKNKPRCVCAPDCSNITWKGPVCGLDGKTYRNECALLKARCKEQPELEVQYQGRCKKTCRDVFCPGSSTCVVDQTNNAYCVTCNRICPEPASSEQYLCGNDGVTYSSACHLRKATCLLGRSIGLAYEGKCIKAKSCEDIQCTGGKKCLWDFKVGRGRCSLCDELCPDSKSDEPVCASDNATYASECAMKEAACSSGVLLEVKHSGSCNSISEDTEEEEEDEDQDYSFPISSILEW
Test [16] concerns the target Fibroblast growth factor 2 (Homo sapiens) (UniProt P09038). The test is described as follows: FGF2 binders on small-molecule microarrays, primary screen, biochemical, small-molecule microarray, 635/667 nm fluorescence (AID 1133). Particulars: small-molecule microarray binding, FGF2, fluorescence 635/667; higher = more signal.
The nature of test [17]: mitochondrial membrane potential change in A549 cells, profiling panel, cell-based, JC-1 fluorescence, basal, 24 h, 100 nL (AID 1138).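 Also: A549 lung adenocarcinoma cells under basal conditions with no added stimulus; test concentration not given here.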 Particulars: higher = more signal.
Test [18] deals with Lefty1. The test is described as follows: Lefty1 binders on small-molecule microarrays, primary screen, biochemical, small-molecule microarray, 635/667 nm fluorescence (AID 1139). Particulars: small-molecule microarray binding, fluorescence 635/667; higher = more signal.
Test [19] concerns wheat germ agglutinin (Triticum aestivum), Alexa647-labelled. The experiment in a line: wheat germ agglutinin binders on compound microarrays, profiling panel, artefact control for SMM control-protein annotation, biochemical, small-molecule microarray, 635/667 nm fluorescence (AID 1140).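 Also: score merges 667 nm feature emission with signal to noise over triplicate slides.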 Particulars: WGA-A647 binding, 635 nm fluorescence, higher = more signal.
Test [20] concerns the target Luciferin 4-monooxygenase (Photinus pyralis) (UniProt P08659). The experiment in a line: firefly luciferase enzyme inhibitors, primary screen, biochemical, luminescence, purified enzyme, 2006 set (AID 1141).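 Also: cell-free assay with purified firefly luciferase at 100 ng per well in PBS; test concentration not given here.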 The note with it: SteadyGlo luminescence, 30 min, higher = more signal, called active from +8 up or from −8 down.

Chain of Luciferin 4-monooxygenase (Photinus pyralis) (P08659 whole entry, looked up): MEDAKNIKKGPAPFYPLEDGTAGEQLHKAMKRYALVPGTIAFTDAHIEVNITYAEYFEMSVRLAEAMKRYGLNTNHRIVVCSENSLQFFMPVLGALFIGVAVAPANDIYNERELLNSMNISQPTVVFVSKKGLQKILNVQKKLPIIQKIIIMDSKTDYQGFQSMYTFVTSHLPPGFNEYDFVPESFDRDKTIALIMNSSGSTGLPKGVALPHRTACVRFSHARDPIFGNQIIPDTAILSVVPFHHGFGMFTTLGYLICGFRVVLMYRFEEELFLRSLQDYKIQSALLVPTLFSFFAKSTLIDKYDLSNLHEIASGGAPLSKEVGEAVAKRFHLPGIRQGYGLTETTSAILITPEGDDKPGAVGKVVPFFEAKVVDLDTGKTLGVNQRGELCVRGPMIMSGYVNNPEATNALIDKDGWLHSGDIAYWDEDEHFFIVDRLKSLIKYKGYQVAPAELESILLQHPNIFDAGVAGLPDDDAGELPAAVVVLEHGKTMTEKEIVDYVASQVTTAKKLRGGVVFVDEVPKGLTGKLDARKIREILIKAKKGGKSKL
Chain of Focal adhesion kinase 1 (Homo sapiens) (Q05397 whole entry, looked up): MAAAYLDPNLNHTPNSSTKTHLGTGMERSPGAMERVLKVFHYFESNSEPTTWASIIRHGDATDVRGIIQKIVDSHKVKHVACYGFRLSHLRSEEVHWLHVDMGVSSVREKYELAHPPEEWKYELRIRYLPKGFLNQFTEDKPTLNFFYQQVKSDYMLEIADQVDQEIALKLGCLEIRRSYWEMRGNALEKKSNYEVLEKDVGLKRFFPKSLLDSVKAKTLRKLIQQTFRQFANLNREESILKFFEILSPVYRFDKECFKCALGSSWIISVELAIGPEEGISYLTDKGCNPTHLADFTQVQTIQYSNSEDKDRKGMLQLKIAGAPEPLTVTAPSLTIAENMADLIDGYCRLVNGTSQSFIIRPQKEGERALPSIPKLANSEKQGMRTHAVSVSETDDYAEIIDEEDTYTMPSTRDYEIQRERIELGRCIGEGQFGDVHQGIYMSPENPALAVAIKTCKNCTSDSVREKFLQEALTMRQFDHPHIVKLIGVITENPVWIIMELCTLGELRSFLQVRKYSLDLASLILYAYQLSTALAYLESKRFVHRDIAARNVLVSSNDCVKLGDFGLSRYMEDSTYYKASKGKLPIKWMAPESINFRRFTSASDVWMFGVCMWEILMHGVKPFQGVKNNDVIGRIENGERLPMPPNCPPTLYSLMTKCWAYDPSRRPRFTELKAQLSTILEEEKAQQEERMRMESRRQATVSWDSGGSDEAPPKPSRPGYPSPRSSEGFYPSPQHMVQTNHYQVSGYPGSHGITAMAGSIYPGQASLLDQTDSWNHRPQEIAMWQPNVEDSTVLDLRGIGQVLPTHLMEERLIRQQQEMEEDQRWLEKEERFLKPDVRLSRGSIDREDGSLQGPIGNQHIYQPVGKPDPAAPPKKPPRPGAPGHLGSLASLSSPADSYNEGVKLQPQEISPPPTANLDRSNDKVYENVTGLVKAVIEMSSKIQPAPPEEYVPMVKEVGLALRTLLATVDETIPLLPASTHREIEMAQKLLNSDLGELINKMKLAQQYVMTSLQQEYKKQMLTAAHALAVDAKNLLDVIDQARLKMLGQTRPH
Chain of Fibroblast growth factor 2 (Homo sapiens) (P09038 whole entry, looked up): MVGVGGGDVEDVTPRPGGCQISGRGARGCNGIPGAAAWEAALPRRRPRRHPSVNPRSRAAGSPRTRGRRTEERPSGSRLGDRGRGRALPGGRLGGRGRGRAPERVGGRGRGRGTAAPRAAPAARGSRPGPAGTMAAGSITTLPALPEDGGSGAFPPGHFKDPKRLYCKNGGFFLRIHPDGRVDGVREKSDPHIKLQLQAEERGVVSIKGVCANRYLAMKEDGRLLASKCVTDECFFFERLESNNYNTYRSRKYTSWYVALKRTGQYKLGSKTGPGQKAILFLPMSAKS

For `O=C1C[C@@H](O)[C@@H](O)[C@@H]2[C@@H]3C(=O)N(C4CCCCC4)C(=O)[C@@H]3CC[C@H]12`, the composite z-score in [1] was 0.258; in test [3], 0.0208; in [4] it was -0.0761; in test [5], 0.168; in test [6], 0.323; in [7] it was -0.505. The composite z-score in [8] came to 0.742; in test [9] it was 0.325; in test [10], 0.564; in test [11], 0.335; in [12], 0.949; in test [13], 0.329. For the same compound, the composite z-score in [14] is 0.583; in test [15], 0.525; in test [16], 0.521; in test [18] it was 0.422; in [19], 0.103. Moreover, the composite Z-score in test [2] was -0.236 (inactive). Also, the values for the z-score in test [17] and in test [20] were -0.338 and -0.163 (inactive), respectively.

Regarding `CCCC[C@H]1OB(O)C[C@H]2C1=C(C)C[C@H]1C(=O)N(C)C(=O)[C@H]12`, the composite z-score in test [1] was 0.748; in [3], 0.16; in test [4], -0.117; in [5], 0.328; in test [6] it was 0.326; in test [7], 0.308. The composite z-score was 1.08 in [8]; 0.311 in test [9]; 0.321 in test [10]; -0.0755 in test [11]; 0.739 in test [12]; 0.248 in test [13]. The composite z-score came to 0.615 in test [14]; 0.931 in test [15]; 1.31 in [16]; 0.794 in test [18]; 0.556 in test [19]. Besides, the composite Z-score in test [2] is 0.506 (inactive). Also, the results for the z-score in [17] and in test [20] were 0.445 and -0.769 (inactive), respectively.

Turning to `C[C@@H](c1ccccc1)N1C(=O)[C@H]2[C@H]3[C@H](O)C=CC(=O)[C@@H]3CC[C@H]2C1=O`, the composite z-score was 0.0343 in test [1]; -0.0932 in test [3]; -0.132 in test [4]; 0.572 in [5]; -0.263 in test [6]; 0.146 in [7]. The composite z-score in test [8] is 0.456; in [9], 0.778; in test [10] it was 0.518; in test [11], 0.299; in test [12], 0.492; in test [13], -0.0464. Moreover, the composite z-score in [14] was determined as 0.392; in test [15] it was 0.503; in [16], 0.104; in test [18] it was 0.752; in test [19], 0.204. The composite Z-score in [2] was -0.325 (inactive). Moreover, the z-score in [17] was 0.107; in [20], -0.62 (inactive).

With `CCCCCN1CC=CC23O[C@@H]4C=CCOC(=O)[C@@H]4[C@H]2C(=O)N(C(CO)C(C)C)[C@@H]3C1=O` (stereo not given in full), the composite z-score in test [1] is 0.13; in test [3] it was -0.0328; in [4], -0.13; in [5] it was 0.286; in test [6], -0.59; in test [7] it was 1.06. Further, the composite z-score is -0.827 in test [8]; -0.326 in test [9]; 0.203 in test [10]; 0.373 in [11]; -1.02 in test [12]; -0.565 in test [13]. Besides, the composite z-score in [14] is -0.217; in test [15], 0.142; in [16] it was -0.533; in test [18], 0.0028; in [19] it was -0.521. In addition, in [2], the composite Z-score is 0.252 (inactive). The results for the z-score in test [17] and in [20] were -0.348 and 0.281 (inactive), respectively.

For `O=C1C[C@@H](O)[C@@H](O)[C@@H]2[C@@H]3C(=O)N(c4ccc(F)cc4F)C(=O)[C@@H]3CC[C@@H]12`, the composite z-score was 0.129 in [1]; -0.0631 in test [3]; -0.118 in test [4]; 0.234 in test [5]; -0.344 in test [6]; 0.495 in test [7]. For the same compound, the composite z-score is 0.236 in test [8]; 0.65 in test [9]; -0.397 in test [10]; 0.408 in test [11]; 0.709 in [12]; -0.246 in test [13]. Besides, the composite z-score in [14] is -0.518; in test [15] it was 0.312; in test [16] it was 0.294; in test [18] it was 0.379; in test [19] it was 0.044. Further, the composite Z-score in test [2] was -0.521 (inactive). In addition, the z-score in test [17] is 0.245; in test [20], -0.9 (inactive).
